# Screening data (PubChem)
# NPC1 promoter act = activates the NPC1 promoter | Huh7 NPC1 promoter luciferase reporter, 24 h | Potency, µM (top dose mostly 9.22 µM), most hits filed as activators | hit rate 2.4% among 320,000; further: nearly all actives have a fitted effect of over 60% in size
#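 In 1536-well qHTS, Huh7 cells harboring an NPC1 promoter–luciferase construct received compound for 24 h; activation was quantified by luminescence following luciferase reagent addition.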
# FLuc modulator = counter-screen for miR-21 project: firefly luciferase inhibitors or activators | purified FLuc, Km substrates, luminescence inhibition | Potency, µM (titrated, usually from 57.5 µM), hits mostly inhibitors | hit rate 6.9% among 360,000; further: nearly all actives have a fitted effect of over 55% in size
# Target sequence (P08659 whole entry, looked up): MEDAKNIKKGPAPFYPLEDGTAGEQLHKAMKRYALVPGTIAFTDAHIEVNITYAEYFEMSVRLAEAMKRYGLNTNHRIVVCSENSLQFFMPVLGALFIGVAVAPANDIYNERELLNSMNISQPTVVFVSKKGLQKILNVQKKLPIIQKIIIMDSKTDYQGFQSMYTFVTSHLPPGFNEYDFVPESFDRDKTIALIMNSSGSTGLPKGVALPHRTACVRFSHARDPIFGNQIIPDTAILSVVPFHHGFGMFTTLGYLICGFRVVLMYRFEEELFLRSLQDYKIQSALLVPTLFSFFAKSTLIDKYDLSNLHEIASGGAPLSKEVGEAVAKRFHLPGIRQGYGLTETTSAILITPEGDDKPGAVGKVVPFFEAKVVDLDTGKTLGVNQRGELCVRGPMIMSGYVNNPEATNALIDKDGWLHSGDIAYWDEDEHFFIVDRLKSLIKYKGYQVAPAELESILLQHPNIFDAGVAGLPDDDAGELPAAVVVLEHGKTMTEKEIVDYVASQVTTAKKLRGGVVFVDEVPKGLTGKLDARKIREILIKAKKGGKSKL
#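 Biochemical qHTS of compounds, final roughly 60 µM downward over six points, against 10 nM purified firefly luciferase using Km concentrations of substrates (10 uM D-luciferin, 10 uM ATP) in Tris acetate pH 7.5 buffer; luminescence output.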
# Rab9 promoter act = activators of Rab9 promoter; Huh7 Rab9 promoter-luciferase reporter, luminescence, 24 h; Potency, µM (highest dose often 9.22 µM), hits mostly activators; hit rate 2.8% among 320,000; further: nearly all actives have a fitted effect of over 60% in size
#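 Luciferase signal after 10 min detection reagent at ambient indicates Rab9 promoter upregulation; stably transfected Huh7 cells were treated 24 h with compound in DMSO at 37 °C, 5% CO2.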
# SMN2 splice enh = increases expression of the SMN2 splice variant. HEK293 SMN2-luciferase splicing reporter, luminescence, 30-36 h. Potency, µM (top dose mostly 46.1 µM), actives largely listed as activators. hit rate 2.8% among 210,000. AID 1458; further: nearly all actives have a fitted effect of over 55% in size
#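 HEK293 cells carry an SMN2 […]–luciferase reporter in which exon 7 inclusion puts luciferase in frame. Cells were plated 10-12 h before compound addition, then incubated 30-36 h at 37C. ONE-Glo luminescence was read; sodium butyrate at 4.5 mM final served as control.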
# ELG1 genotoxic = induces genotoxicity in HEK293T cells with luciferase-tagged ELG1. HEK293T ELG1-luciferase reporter, luminescence, 16 h. Potency, µM (doses to about 46 µM), usual class: activators. hit rate 1.3% among 330,000; further: nearly all actives have a fitted effect of over 60% in size
#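 ELG1-luciferase HEK293T cells, 2,000/well; compound pinned in; 16 hr, 37 °C, 5% CO2; ONE-Glo, 30 min RT; luminescence on CCD imager.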
# Hits are given with their value; n = inactive; u = inconclusive; x = no result given; [ ] = another dose, or the depositor's remark. The list is not random: actives were taken first. Their share in the collection is about 7.5%. The call rests on the fitted dose curve; in most records, active means well fitted curve in the direction sought with a large enough effect; inconclusive means small, poorly fitted or top-dose-only effect, or another doubt; inactive means no such curve, though single readings can be large; an effect the other way counts as inactive or inconclusive.
SMILES,NPC1 promoter act,FLuc modulator,Rab9 promoter act,SMN2 splice enh,ELG1 genotoxic
NC(CCl)=N[C@H]1CN2CCC1CC2,x,x,x,n[9.22 µM],x
CCC12CCN(Cc3ccc(F)cc3)CC1Oc1c(O)cccc12 (stereo not drawn),x,n,x,x,x
O=C1NC(=S)NC(=O)C12C(c1ccc(F)cc1)NC(=S)NC2c1ccc(F)cc1 (stereo not drawn),n,n,n,1.6µM,n
Cc1ccsc1/C=C1\C(=O)NC(=S)N(C)C1=O,n,15µM,n,x,u
Nc1ccc(S(=O)(=O)c2ccc(NCN3C(=O)NC(=O)C(=O)C3=O)cc2)cc1,x,x,x,n[9.22 µM],x
c1ccc(-c2nc(N3CCOCC3)s[n+]2-c2ccccc2)cc1,n,7.6µM,n,n,n
COc1ccc2c(c1)c(CCN1CCOCC1)c(C)n2C(=O)c1cccc(Cl)c1Cl,n,x,n,n,x
Cc1cccc(-n2c(=S)[nH]c3ccccc3c2=O)n1,n,n,n,n,n
O=C(Nc1ccc2c(c1)OCO2)c1cccn(Cc2cccc([N+](=O)[O-])c2)c1=O,x,n,x,x,x
O=C(C[C@H](c1ccccc1)c1c(O)c2ccccc2oc1=O)c1ccccc1,x,x,x,n[9.22 µM],x
CCOc1ccc(NC(=O)c2cccn(Cc3cccc(Cl)c3)c2=O)cc1,x,17µM,x,x,x
COc1ccc(-c2nc(NC(=O)Cn3c(=O)oc4ccccc43)sc2C)cc1,n,n,n,n,n
CC(=O)[O-].CC(=O)[O-].O.O.O.[Pb+2],x,x,x,n,x
CC(C)(C)C(=O)c1cn(CC(=O)NCc2ccco2)c2ccccc12,u,u,3.2µM,14µM,u
Cc1cc(C=C2C(=O)NC(=O)NC2=O)c(C)n1-c1ccc2c(c1)OCO2,n,2.7µM,n,n,n
CN(C)C(=O)Oc1cccc(NC(=O)c2ccccc2C(F)(F)F)c1,n,n,n,x,n
c1cncc(CNC2=NCCCCC2)c1,n,n,n,n,n
C=CCc1ccc(OC(=O)NC2CCCCC2)c(OC)c1,u,11µM,3.5µM,x,u
CNC(=O)Oc1ccc(C(=O)N2c3ccccc3NC(=O)C2C)cc1 (stereo not drawn),n,n,n,x,n
O=C(Nc1ccccc1)c1cccn(Cc2ccccc2)c1=O,n,24µM,4µM,n,u
CCc1ccc(N2C(=O)NC(=O)/C(=C\c3cccn3CCOc3ccc(C(C)C)cc3)C2=O)cc1,n,n,u,n,10µM
Cc1ccc(S(=O)(=O)CC(=O)c2cc(C)c(OC(=O)N(C)C)c(C)c2)cc1,n,n,n,n,n
COc1cc(/C=C/c2nc3ccccc3c(=O)n2-c2ccccc2O)ccc1O,n,16.9µM,n,x,n
O=C(Nc1ccc2c(c1)OCO2)c1cccn(Cc2ccccc2)c1=O,x,17µM,x,x,x
O=C(Cc1c(O)c2ccccc2oc1=O)c1ccc(F)cc1,u,3µM,u,x,n
SMILES,NPC1 promoter act,FLuc modulator,Rab9 promoter act,SMN2 splice enh,ELG1 genotoxic
O=C(CN1CCCCC1)c1ccccc1Cl,n,19µM,n,n,n
O=C(c1cc2ccccn2n1)N1CCC2(CC1)OCCO2,n,n,n,n,n
O=C(O)CCn1cc(C=C2C(=O)NC(=S)NC2=O)c(-c2cccc(Cl)c2)n1,n,21µM,n,x,n
O=c1[nH]c(O)c(N=Nc2ccc(S(=O)(=O)N3CCOCC3)cc2)c(=O)[nH]1,n,n,n,n,n
O=C1c2ccccc2-c2c1nc1c([n+]2[O-])CCCC1,n,n,3.5µM,n,u
CCCN1CCCC2Cc3nc(N)ncc3CC21 (stereo not drawn),x,x,x,n,x
N=C1c2ccccc2CN1NC(=O)c1ccccc1,n,n,n,u,n
COc1ccc(C(C)=O)cc1CC(C(=O)c1ccc(Br)cc1)N(C)C (stereo not drawn),n,n,n,n,n
c1ccc2c(CN3CCCCCC3)c[nH]c2c1,n,17µM,u,x,u
O=C(O)C(C(=O)O)P(=S)(S)c1ccccc1 (stereo not drawn),x,x,x,n[9.22 µM],x
Cc1cc(/C=C2\C(=O)NC(=S)N(C)C2=O)c(C)n1C1CCCCC1,n,0.477µM,n,n,u
Cc1cccn2c(=O)c3c(nc12)N1CCCCCC1C1(C3)C(=O)N(C)C(=O)N(C)C1=O (stereo not drawn),n,n,n,x,n
CCN(CC)C(=O)c1ccc(NC(=O)CCCSc2ccccc2)cc1,n,n,n,n,n
CCCOc1ccc(C(=O)Nc2ccc(-c3cc4ccccc4oc3=O)c(C)c2)cc1,x,1.7µM,x,n,x
Cc1cc(C=O)c(C)n1C1CCCCC1,n,n,n,n,n
CCOc1ccc2nc(NC(=O)c3cccn(Cc4ccc(C)cc4)c3=O)sc2c1,x,n,x,x,x
O=C(C1CC(c2ccc(F)cc2)=NO1)N1CCC2(CC1)OCCO2 (stereo not drawn),n,17µM,u,n,21µM
Cc1c(OC(=O)N(C)C)ccc2c1O/C(=C\c1ccco1)C2=O,u,0.48µM,4µM,x,n
O=C(O)c1cc[c]([Hg][S]c2ncnc3nc[nH]c23)cc1,x,x,x,n[9.22 µM],x
Nc1ccccc1C(=O)OCC(=O)N1CCc2ccccc21,u,9.53µM,2.51µM,n,9.2µM
N#CS.N=C=S.N=C=S.[Cu].[NH2-].[NH2-].[NH2-].[NH2-].c1ccc2ncccc2c1,x,x,x,n[9.22 µM],x
O=c1c2ccccc2[nH]c(=S)n1-c1ccc2c(c1)OCCO2,u,11µM,u,x,n
Cc1ccc2nc(NC(=O)c3cccn(Cc4ccc(Cl)cc4)c3=O)sc2c1,x,n,x,x,x
O=C(C1CC(c2ccc(Cl)c(Cl)c2)=NO1)N1CCC2(CC1)OCCO2 (stereo not drawn),2.2µM,15µM,2µM,13µM,7.3µM
Cc1ccc2nc3c(cc2c1)CC1(C(=O)N(C)C(=O)N(C)C1=O)C1COCCN31 (stereo not drawn),n,15µM,n,x,u
SMILES,NPC1 promoter act,FLuc modulator,Rab9 promoter act,SMN2 splice enh,ELG1 genotoxic
CCN1C(=O)/C(=C\c2ccc([N+](=O)[O-])s2)C(=O)NC1=S,n,8.5µM,n,n,n
Cc1noc(C)c1C(=O)N1CCC2(CCCN(CC(C)C)C2)CC1,x,x,x,n,x
Cc1ccc(-n2c(C)cc(/C=C3/C(=O)NC(=O)N(C)C3=O)c2C)cc1,n,0.6µM,n,n,n
Cc1cc(C)cc(N2C(=O)NC(=O)/C(=C/c3cccn3-c3ccc(Cl)cc3)C2=O)c1,n,n,n,n,n
Cc1cc(C)cc(N2C(=O)NC(=O)/C(=C\c3cc(C)n(C)c3C)C2=O)c1,n,n,n,n,n
CC1=NN(c2ccccc2)C(=O)C1/C=C1\C(=O)NC(=O)N(c2cc(C)cc(C)c2)C1=O (stereo not drawn),n,9.5µM,n,n,n
ClCC(Cl)CCl,x,x,x,n,x
CC(=O)OC1=CC2=CC[C@H]3[C@H]4CCC(=O)[C@@]4(C)CC(=O)[C@]3(S)[C@]2(C)CC1,x,x,x,n[9.22 µM],x
CNC(=O)COC(=O)c1ccc(-c2nc3ccccc3s2)s1,u,1.1µM,n,16µM,3.7µM
O=P(Nc1cccnc1)(Oc1ccccc1)Oc1ccccc1,n,n,n,3.98µM,n
